Pol iota inh – blocks human DNA polymerase iota activity; Q9UNA4; Pol iota fluorescent replication assay, 10 min; Potency, µM (titrated, usually from 115 µM), for the others: at the top dose activity, negative = inhibition, most hits filed as inhibitors; 390,000 compounds, 1% hits; AID 588590; further: potency means the concentration at half of the fitted maximal effect
Target sequence (Q9UNA4 whole entry, looked up): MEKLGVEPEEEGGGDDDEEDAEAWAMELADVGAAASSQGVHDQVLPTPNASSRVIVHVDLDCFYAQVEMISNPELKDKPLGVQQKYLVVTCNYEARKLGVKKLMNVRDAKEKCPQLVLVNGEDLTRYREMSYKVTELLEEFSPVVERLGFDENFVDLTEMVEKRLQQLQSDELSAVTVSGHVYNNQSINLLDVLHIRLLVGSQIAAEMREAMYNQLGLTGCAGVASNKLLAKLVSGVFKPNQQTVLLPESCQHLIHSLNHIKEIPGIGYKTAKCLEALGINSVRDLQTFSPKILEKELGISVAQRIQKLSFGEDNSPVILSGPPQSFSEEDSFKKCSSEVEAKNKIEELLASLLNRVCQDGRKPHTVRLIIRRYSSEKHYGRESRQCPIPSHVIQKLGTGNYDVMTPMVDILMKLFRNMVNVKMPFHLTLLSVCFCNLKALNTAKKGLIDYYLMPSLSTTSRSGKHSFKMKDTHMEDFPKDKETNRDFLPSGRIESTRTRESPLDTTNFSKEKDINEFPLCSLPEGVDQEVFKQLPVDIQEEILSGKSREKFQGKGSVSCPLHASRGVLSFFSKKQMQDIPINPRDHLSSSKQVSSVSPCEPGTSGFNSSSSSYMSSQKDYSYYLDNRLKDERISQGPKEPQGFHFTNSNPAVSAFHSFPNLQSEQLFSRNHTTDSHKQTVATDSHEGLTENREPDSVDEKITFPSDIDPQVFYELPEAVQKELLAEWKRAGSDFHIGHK
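Fluorescent replication assay read twice, at 0 min and 10 min after adding 50 nM (final) substrate. Enzyme (10 nM) and compounds were first incubated 15 min at room temperature; enzyme-free buffer wells were negative controls.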
WRN inhibitor – WRN helicase (human) inhibition | Q14191 | AID 651768 | 360,000 compounds, 0.46% hits | WRN helicase unwinding, fluorescent forked duplex, kinetic | Potency, µM (top dose mostly 114 µM), without a hit: at the top dose activity change, negative = inhibition, hits mostly inhibitors; further: potency means the concentration at half of the fitted maximal effect; on the % scale 0 is the no-effect control and ±100 the full control effect; nearly all actives have a fitted effect of over 55% in size
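Kinetic red-fluorescence monitoring (525/598 nm) tracks WRN helicase activity after 100 nM fluorophore-quencher forked duplex and 2 mM ATP are added to 20 nM enzyme pretreated 15 min at room temperature with compound.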
PI5P4K alpha inh – PI5P4K alpha (human) kinase inhibition; P48426; PI5P4Kalpha enzyme, ADP-Glo luminescence, 60 min; hits give low values; max response, %; 330,000 compounds, 1.2% hits; active means max response of -50% or lower; inconclusive means between -30% and -50%; inactive means -30% or higher; further: value at the top dose of about 77 µM; on the % scale 0 is the no-effect control and ±100 the full control effect
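Quantitative HTS of the MLSMR library against PI5P4Kalpha with substrate. ATP added last at 5 microM final; room temperature, 60 minutes. Remaining ATP depleted, ADP converted and read as luminescence.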
Pol beta inh – inhibitors of human DNA polymerase beta | Pol beta primer extension/strand displacement, fluorescence kinetic | Potency, µM (top dose mostly 114 µM), without a hit: at the highest dose activity change, negative = inhibition, usual class: inhibitors | 340,000 compounds, 1.3% hits; further: potency means the concentration at half of the fitted maximal effect; on the % scale 0 is the no-effect control and ±100 the full control effect
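10 nM enzyme + cpd, 15 min RT; start with substrate 50 nM final; read 0 min and after 10 min RT. Corrected, normalized data; 4-parameter Hill curve fit.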
Pol kappa inh-1 – inhibitors of human DNA polymerase kappa | Q9UBT6 | purified Pol kappa, fluorescent DNA synthesis assay, 10 min | 400,000 compounds, 0.53% hits | Potency, µM (doses to about 107 µM), for the others: top-dose activity, negative = inhibition, hits mostly inhibitors; further: potency means the concentration at half of the fitted maximal effect; on the % scale 0 is the no-effect control and ±100 the full control effect
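Activity was followed as the change in fluorescence between reads at 0 and 10 min after starting the reaction with 50 nM substrate. Beforehand, 10 nM polymerase had been preincubated with compound for 15 min at room temperature.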
Pol eta inh-1 – blocks human DNA polymerase eta activity. 390,000 compounds, 1.2% hits. AID 588591. recombinant Pol eta, fluorescent DNA replication assay. Potency, µM (series often up to 114 µM), without a hit: at the highest dose activity change, negative = inhibition, hits mostly inhibitors. Q9Y253; further: potency means the concentration at half of the fitted maximal effect; on the % scale 0 is the no-effect control and ±100 the full control effect
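Pol eta at 10 nM preincubated with compounds 15 min at room temperature; reaction started with fluorescent substrate (50 nM final) and read kinetically at 0 and 10 min.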
GALK inh confirm – confirmation of human galactokinase (GALK) inhibitors; Potency, µM (titrated, usually from 115 µM), for inactives: at the highest dose activity, negative = inhibition, actives largely listed as inhibitors; shares compounds with Pol eta inh-1; 150 compounds, 70% hits; purified GALK, Kinase-Glo ATP depletion luminescence
Redox cycling – counter-screen for GALK inhibitors: redox cycling H2O2 generation. AID 2035. 150 compounds, 40% hits. Phenol red-HRP H2O2 redox cycling, absorbance 600 nm. shares compounds with Pol eta inh-1. Potency, µM (highest dose often 115 µM), inactives show top-dose activity change, negative = H2O2 signal, actives largely listed as inhibitors
HEK293 viability – counter-screen for GALK inhibitors: HEK293 cell cytotoxicity; HEK-293 viability, ATP luminescence (CellTiter-Glo), 24/48 h; shares compounds with Pol eta inh-1; AID 2547; 170 compounds, 10% hits; Potency, µM (titrated, usually from 46.1 µM), inactives show at the highest dose activity change, negative = cytotoxicity, actives largely listed as inhibitors; further: potency means the concentration at half of the fitted maximal effect; on the % scale 0 is the no-effect control and ±100 the full control effect
Pol kappa inh-2 – confirmation of human DNA polymerase kappa inhibitors. shares compounds with Pol eta inh-1. purified Pol-kappa, fluorescent strand-displacement substrate. Potency, µM, hits mostly inhibitors. 920 compounds, 76% hits; further: potency means the concentration at half of the fitted maximal effect
Pol eta inh-2 – confirmation of human DNA polymerase eta inhibitors. shares compounds with Pol eta inh-1. Pol eta primer extension, TAMRA/BHQ fluorescence, 10 min. Potency, µM, actives largely listed as inhibitors. 2,600 compounds, 64% hits. AID 720502; further: potency means the concentration at half of the fitted maximal effect
* marks the source's active call; other numbers are inactive results; ? = inconclusive; . = no result given; ! = not confirmed by another sample; [ ] = another dose, or the depositor's remark. A selection: hits, their analogues and other compounds. The true share with any hit is near 2.8%. Unless noted, the call rests on the fitted dose curve; in most records, active means well fitted curve in the direction sought with a large enough effect; inconclusive means small, poorly fitted or top-dose-only effect, or another doubt; inactive means no such curve, though single readings can be large; an effect the other way counts as inactive or inconclusive.

SMILES	Pol iota inh	WRN inhibitor	PI5P4K alpha inh	Pol beta inh	Pol kappa inh-1	Pol eta inh-1	Pol eta inh-2	others
C/C(=N\Nc1ccc(Cl)c(C(=O)O)c1)c1cccc2ccccc12	16µM*	?	-30	28µM*	?	7.9µM*	27*
Oc1nc(Nc2ccc(F)cc2)sc1/C=C1\C=Nc2ccccc21	60%	-5%	?	9%	-24%	-6%	.
Cc1csc2nc3cc(C(N)=O)ccc3c(=O)n12	18%	1%	-8	1%	12%	-13%	.
CN=c1scc(-c2cccs2)n1/N=C/c1ccc(O)c(O)c1O	?	?	-75*	2.8µM*	?	?	76*
CCN1CCN(C(=O)c2cc(COc3ccc(F)cc3F)on2)[C@@H](C)C1=O	30%	-3%	2	33%	5%	-6%	.
O=C(Nc1cccc(Cl)c1)c1c(NC(=O)C(F)(F)F)sc2c1CCCC2	?	.	.	?	-32%	25µM*	?
Cn1c(O)c(C2=c3ccccc3=NC2=O)[nH]c1=S	4%	-11%	-15	-2%	-5%	-16%	.
CC(=O)Nc1cccc(-c2ccnc3c2CC(C)(C(=O)NCc2ccncc2)O3)c1 (stereo not drawn)	.	9%	0	.	.	.	.
COc1cc(/C=C/CNC[C@H]2O[C@@H](n3cc(C)c(=O)[nH]c3=O)C[C@@H]2O)ccc1O	.	5%	-3	.	.	-7%	.
CC1(C)CC(=O)C2=C(C1)NC(Nc1nc3ccccc3o1)=NC2c1cccc(Cl)c1 (stereo not drawn)	.	.	.	.	.	.	.	HEK293 viability=?
CCCCNC(=O)C1C(c2ccc(OC)cc2)=Nc2ccccc2N1C(=O)c1ccc2ncccc2c1 (stereo not drawn)	.	-16%	-3	.	.	.	.
Cc1nc(NCc2ccco2)c2c(C)c(C)sc2n1	13%	1%	.	0%	-15%	-18%	.
CCN(c1cccc(C)c1)S(=O)(=O)c1nnc(NC(=O)c2cccs2)s1	13%	.	.	0%	1%	-25%	.
COc1cc(Cl)c(C)cc1NC(=O)c1ccc2c(SCC(=O)O)c3c(nc2c1)CCCC3	121%	-33%	-19	20µM*!	-12%	50µM*!	?	Pol kappa inh-2=75*
Oc1ccc(/C=N/n2c(COc3ccccc3)n[nH]c2=S)cc1O	6.3µM*	?	-23	6.3µM*	20µM*	?	17*
CC1=NN(c2ccccc2)C(=O)/C1=C/c1c(O)n(-c2ccc(F)c(Cl)c2)[nH]c1=O	-28%	?	?	?	?	28µM*	.	GALK inh confirm=30µM*;Redox cycling=5%;HEK293 viability=12%
Cc1ccccc1NC(=O)COC(=O)c1c[nH]c(=O)[nH]c1=O	-12%	-29%[57.1 µM]	1	12%	-1%	-8%	.
CCOC(=O)c1cc2c(=O)n3ccccc3nc2n(Cc2ccco2)c1=NC(=O)c1cccc(C)c1	?	.	.	-13%	-27%	-3%	.
CCC(=O)Nc1cccc(C2=NOC3(C2)C[C@@H](C(N)=O)N(C(=O)CC)C3)c1 (stereo partly drawn)	9%	-6%	2	?	-9%	-5%	.
O=C(COC(=O)/C=C/c1ccco1)Nc1ccc(F)cc1Cl	?	-24%[11.6 µM]	-17	22µM*	?	?	?
CN(C)/[N+]([O-])=N/Oc1cc(F)c([N+](=O)[O-])cc1[N+](=O)[O-]	?	.	.	.	-19%	.	.
COc1cccc2c1Oc1ncccc1N(C(=O)CCC(=O)NCc1ccc(N(C)C)cc1)C2	16%	.	.	3%	-1%	0%	.
N[C@@]1(C(=O)O)CN[C@@H](C(=O)O)C1	.	.	.	.	2%[19.4 µM]	.	.
COc1cc(/C=C2\C(=N)N3N=C(S(C)(=O)=O)SC3=NC2=O)ccc1OCCOc1ccc(C)cc1	?	-33%[11.6 µM]	?	-29%	3%[60.1 µM]	?	?	Pol kappa inh-2=27*
Cc1ccc(C)c(N2CCN(CCCNC(=O)c3cnn(-c4ccc(F)cc4)c3C3CCN(C(=O)OC(C)(C)C)CC3)CC2)c1	16%	.	.	1%	-4%	-28%	.
SMILES	Pol iota inh	WRN inhibitor	PI5P4K alpha inh	Pol beta inh	Pol kappa inh-1	Pol eta inh-1	Pol eta inh-2	others
CCN(CCO)c1ncnc2c1sc1nc(C(C)C)c3c(c12)CC(C)(C)OC3	?	-8%	4	18%	-18%	-10%	.
CCc1cccc(C)c1NC(=O)Cn1c(=O)cc(C)c2c(C)nn(-c3cccc(F)c3)c21	-23%	.	.	52%	0%	-6%	.
O=C(Nc1nc(-c2cccc3ccccc23)cs1)c1cnccn1	5%	-8%	-5	14%	-10%	?	.
CCOc1cc(C=O)cc(N=Nc2cccc([N+](=O)[O-])c2)c1O	23%	2%	-28	-1%	-23%	-14%	.
COc1ccc(OC)c(S(=O)(=O)NCCc2sc(C)nc2C)c1	15%	.	.	-18%	-8%[60.1 µM]	-7%	.
O=c1nc2n(-c3ccccc3F)c3ccccc3cc-2c(=O)[nH]1	?	.	.	-7%	-3%	1%	.
CCOc1cccc(C(=O)N(Cc2ccc(CC)cc2)C2CCS(=O)(=O)C2)c1 (stereo not drawn)	-13%	.	.	?	8%	-2%	.
CC1CCN(CCCCOc2ccc([N+](=O)[O-])cc2)CC1	171%	0%	1	14%	0%	-17%	.
C/C(=N/Nc1ccc(C(=O)O)cc1)c1ccc2c(c1)Nc1ccccc1S2	50µM*	-5%[11.6 µM]	-23	.	?	18µM*	76*	Pol kappa inh-2=38*
CCOC(=O)c1ccc(NC(=O)CCCN2C(=O)NC3(CCCC3)C2=O)cc1	42%	0%	0	.	0%	-14%	.
O=C(CSc1nc2ccsc2c(=O)n1NC(=O)c1ccccc1)NCc1ccco1	50µM*	?	.	?	79µM*	45µM*	?
